# Hits are enriched below; roughly 1.9% of the tested compounds scored in any of these assays.
# RXFP1 antagonist: qHTS Assay for Antagonists of the Relaxin Receptor RXFP1; HEK293-RXFP1, relaxin-stimulated cAMP HTRF, 30 min; stronger effect = lower value; 0.59% of 350,000 active; activity change, negative = inhibition, % at 57.5 µM; AID 1259400, 2018; Relaxin receptor 1 (Homo sapiens), Q9HBX9;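 active = activity change of -60% or lower, but not beyond a set lower limit; inconclusive = change between -60% and -40%, or beyond the set limit; inactive = change above -40%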
# IL2 activator: qHTS of IL-2 Activators | IL-2 activation reporter assay, cell-based qHTS; stimulated with anti-CD3/CD4/CD28 beads; in transgenic mouse T cells | activation, % (series mostly up to about 46 µM) | 0.065% of 360,000 active | AID 652025, 2013; in the data active = activation above about 50%; inconclusive = mostly about 30% to 49%
#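 EGFP and DsRed fluorescence is measured by plate cytometry in unstimulated transgenic mouse T cells exposed to compound for 60 minutes, then stimulated 18 hours at 37 degrees C with anti-CD3/anti-CD4 beads plus anti-CD28.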
# NPSR antagonist: qHTS Assay for Antagonists of the Neuropeptide S Receptor: cAMP Signal Transduction; Q6W5P4; CHO-NPSR cells, cAMP TR-FRET, antagonist mode; Potency, µM (titrated, usually from 38.3 µM), hits mostly inhibitors; 1% of 220,000 active; AID 1461, 2008; note: nearly all actives have a fitted effect of over 50% in size
# Target sequence (Q6W5P4 whole entry, looked up): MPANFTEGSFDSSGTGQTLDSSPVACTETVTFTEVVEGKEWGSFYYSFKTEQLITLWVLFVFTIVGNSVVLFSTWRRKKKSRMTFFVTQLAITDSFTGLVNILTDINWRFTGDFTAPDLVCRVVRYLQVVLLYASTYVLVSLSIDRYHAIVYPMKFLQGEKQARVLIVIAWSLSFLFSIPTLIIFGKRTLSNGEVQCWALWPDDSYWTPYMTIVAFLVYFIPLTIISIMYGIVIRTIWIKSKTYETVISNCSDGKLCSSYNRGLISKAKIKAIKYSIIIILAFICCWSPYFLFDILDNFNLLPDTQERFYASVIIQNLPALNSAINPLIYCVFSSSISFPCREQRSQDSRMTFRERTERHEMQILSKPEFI
# BRCA1 expr up: qHTS Assay to Identify Small Molecule Activators of BRCA1 Expression | 1.1% of 380,000 active | MCF7-BRCA1-FFLuc reporter, luminescence, 48 h; response scale: scaled: vehicle 0%, 10 µM genistein 100% | Potency, µM (titrated, usually from 46.1 µM), usual class: activators; note: nearly all actives have a fitted effect of over 80% in size
#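 MCF7 cells carrying a BRCA1-firefly luciferase reporter (2000 cells/well, phenol-red free MEM) were attached for 2 h at 37 °C, then given compounds for 48 h. Luminescence was read 15 min after luciferase reagent; activity normalized to genistein (10 microM) and DMSO.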
# Giardia killer: Small Molecules that selectively kill Giardia lamblia: qHTS; AID 540267, 2011; Giardia lamblia trophozoite viability; activity change, % at 7.66 µM, hits read low; 0.15% of 340,000 active; in the data active = activity change below about -80%; inconclusive = between about -30% and that limit;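 note: parasites exposed to compound for two days anaerobically before the ATP read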
#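 ATP-content bioluminescence gauges trophozoite survival. Cells (100/well) receive compound and incubate anaerobically for 48 hrs at 37 deg C; detection reagent follows for 15-30 min at room temperature.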
# RXFP1 agonist: qHTS Assay for Agonists of the Relaxin Receptor RXFP1 | Relaxin receptor 1 (Homo sapiens), Q9HBX9 | HEK293T-RXFP1 cAMP TR-FRET, 30 min; response scale: percent of porcine relaxin response, buffer zero | Potency, µM (top dose mostly 57.5 µM), actives largely listed as activators | 0.3% of 370,000 active | AID 2676, 2010; note: nearly all actives have a fitted effect of over 60% in size
#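 cAMP rise read by TR-FRET after 30 min, 37C compound exposure (up to 58 uM) in RXFP1-transfected HEK293 cells with Ro 20174 present. EC50 from Hill-equation fits, with 29 nM porcine relaxin as 100% and buffer as basal.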
# A number is an active result; n = inactive; u = inconclusive; x = no result given. Unless noted, calls come from the whole dose curve; as a rule, active = well fitted curve in the direction sought with a large enough effect; inconclusive = small, poorly fitted or top-dose-only effect, or another doubt; inactive = no such curve, though single readings can be large; an effect the other way counts as inactive or inconclusive.
SMILES,RXFP1 antagonist,IL2 activator,NPSR antagonist,BRCA1 expr up,Giardia killer,RXFP1 agonist
CC(=O)Nc1ccc(C(=O)NC2CCSc3ccccc32)cc1 (configuration not stated),n,n,x,n,n,n
O=C(N/N=C\c1ccc([N+](=O)[O-])s1)c1cncc(Br)c1,n,n,n,n,u,n
O=S(=O)(Nc1cccc2ccccc12)c1cccc2ccccc12,x,x,x,n,n,x
CN(C)Cc1c(O)ccc2cc(-c3nc4ccccc4n3C)c(=O)oc12,n,n,x,13µM,n,u
CC1(C)CC(=O)C2=C(C1)NC(Nc1nc3ccccc3o1)=NC2c1cccc(O)c1 (configuration not stated),x,x,x,n,n,x
COc1ccc(NC(=O)c2c(NCc3cccc(F)c3)sc3c2CCC3)c(OC)c1,-61.8,x,x,x,x,n
CSc1ccccc1NC(=O)C(=O)c1c[nH]c2ccccc12,-60.0,n,n,n,n,n
Cc1cnc(NC(=O)Cc2ccc(Br)cc2)s1,n,n,x,n,n,n
COc1ccc(-c2nc3sc(CCNC(=O)C(=O)Nc4ccccc4C#N)c(C)n3n2)cc1,n,x,x,x,x,n
CCN1CCN(CCCNC(=O)Cn2c(-c3cccs3)cc3cc(Cl)ccc32)CC1,-69.0,x,x,x,x,n
COC(=O)c1ccc(/C(O)=C(\C#N)c2nc3ccccc3s2)cc1,n,n,n,5.01µM,n,n
Cn1c(SCc2ccc(C#N)cc2Cl)nc2ccccc21,n,n,n,4.47µM,n,n
Clc1ccc(CN=C2Nc3ccccc3CS2)cc1,n,n,n,8.91µM,n,n
COc1cc(Cl)c(S(=O)(=O)NCCc2c(C)[nH]c3c(C)cccc23)cc1Cl,x,x,x,n,x,n
CN(C)c1ccc(/C=C/c2nc3ccccc3c(=O)[nH]2)cc1,n,60.9,x,u,-91.9,n
Cc1cc(C(=O)NCc2cccs2)cs1,n,n,n,10µM,n,n
CN(C)c1ccc(C=C2C=Cc3ccccc32)cc1,n,n,x,u,n,x
O=C(N/N=C1\CCc2ccccc21)c1ccccc1Cl,n,n,n,2µM,n,n
CN1CCS/C1=C\C=C1/SC(=S)N(CC(=O)O)C1=O,n,64.7,n,n,n,n
CCOc1ccc(NC(=O)Cn2c(=O)n(Cc3ccc(C(=O)NCc4ccc(C)cc4)cc3)c(=O)c3ccccc32)cc1,x,x,x,n,x,n
O=C(COC(=O)C1CC1)Nc1ccc(N=Nc2ccccc2)cc1,n,n,n,2.51µM,n,n
O=C(c1cccn1-c1nnc(N2CCCC2)s1)N1CCN(c2ccccc2)CC1,n,x,x,x,x,n
O=C(c1ccc2c(=O)n(CCc3ccccc3)c(=O)[nH]c2c1)N1CCN(C(=O)c2ccco2)CC1,x,x,x,n,n,x
CCOc1ccc(C(=O)NCc2ccc3c(c2)CCN3C(=O)c2ccc(C)cc2)cc1OCC,n,x,x,x,x,n
COC[C@@H](c1ccc(C(F)(F)F)cc1)N1CCN(C2(C)CCN(C(=O)c3c(C)ncnc3C)CC2)C[C@H]1C,n,x,x,x,x,x
SMILES,RXFP1 antagonist,IL2 activator,NPSR antagonist,BRCA1 expr up,Giardia killer,RXFP1 agonist
Cc1ccc2nc(-c3ccc(N4C(=NC(=O)CCC(=O)O)SC5CS(=O)(=O)CC54)cc3)sc2c1 (configuration not stated),n,n,n,5.6µM,n,n
Cc1ccc2c(c1)COc1c3ccc(C(=O)N4CCCCC4)cc3nn1-2,x,n,n,4.5µM,n,n
CNc1nc(-c2ccccc2)c(-c2ccccc2)s1,x,x,x,n,n,x
C=CCSc1nncn1/N=C/c1ccc(OC)cc1,n,n,n,2.24µM,n,n
O=C(NC1=NCCS1)c1ccc(Br)s1,n,n,n,3.16µM,n,n
COc1ccccc1-c1nnc(NC(=O)C(C)Sc2nncn2C)s1 (configuration not stated),n,n,n,n,n,n
COc1cc(/C=N/NC(=O)c2ccncc2)ccc1OC(=O)c1cccc(Br)c1,-72.5,n,x,n,n,n
c1ccc(OCCOc2ncnc3sccc23)cc1,n,n,n,7.1µM,n,n
C[N+](C)(C)CCC(=O)N1C/C(=C/c2ccccc2)C(=O)/C(=C\c2ccccc2)C1,n,n,x,n,n,x
O=C(Nc1cccc(-c2nc3ccccc3s2)c1)C1=COCCO1,-79.9,n,n,n,n,n
C/C(=N\NC(=O)c1ccco1)c1ccc(NC(=O)c2ccccc2)cc1,n,n,n,n,n,n
CCCCCCCOc1ccc(CC(=O)NO)cc1,x,x,x,n,x,x
O=C(NN=C1CCC(=NNC(=O)c2ccccn2)CC1)c1ccccn1,n,n,n,n,n,n
CC1(C)O[C@@H]2C[C@H]3[C@@H]4CCC5=CC(=O)C=C[C@]5(C)[C@@]4(F)[C@@H](O)C[C@]3(C)[C@]2(C(=O)CO)O1,n,n,n,n,n,n
O=C(Nc1nnc(C(F)(F)F)s1)c1ccc(Br)s1,n,n,n,n,n,n
COc1c([N+](=O)[O-])ccc(N)c1N,x,x,x,n,x,x
Cc1cccc(N2CCN(C(=O)CCS(=O)(=O)c3ccc4c(c3)CC(=O)N4C)CC2C)c1 (configuration not stated),x,x,x,n,x,n
Cc1scc(C(=O)N/N=C/c2ccc(Cl)s2)c1C,n,n,n,7.1µM,n,n
O=C(c1ccccc1)c1cc(Cl)ccc1N1C(=O)C=CC1=O,-63.4,n,u,n,n,n
CCOC(=O)N=Nc1c2ccccc2c2nc3no[nH]c3nc12,n,n,6.3µM,n,-96,n
C/C(=N\NC(=O)c1csc(C)c1C)c1ccco1,n,n,n,n,n,n
CN(c1nc(-c2ccc(Br)cc2)cs1)C1CCS(=O)(=O)C1 (configuration not stated),n,n,n,11µM,n,n
CN(c1ccccc1)c1nc(N)c([N+](=O)[O-])c(N2CCCC2)n1,n,n,x,11.2µM,n,n
CC(=O)N1CCc2cc(S(=O)(=O)NC(Cc3ccccc3)C(=O)Nc3cccc(C)c3)ccc21 (configuration not stated),n,x,x,x,x,n
Cc1cc(C(=O)N/N=C/c2ccc([N+](=O)[O-])cc2)c2ccccc2n1,n,n,n,n,n,n
Clc1ccc(-c2nnc(-c3ccco3)o2)cc1,n,n,n,5.62µM,n,n
COc1ccc(/C=c2\[nH]c(=O)/c(=C/c3ccc(OC)c(OC)c3)[nH]c2=O)cc1OC,x,x,x,n,x,x
O=C(Cc1ccc(-c2ccccc2)cc1)NCCS(=O)(=O)N1CCN(c2ccccc2F)CC1,n,x,x,x,x,n
CCc1ccccc1N(c1nc(-c2ccc(OC)c(OC)c2)no1)c1nc(-c2ccc(OC)c(OC)c2)no1,x,x,x,n,x,n

# Assay outcomes as filed in PubChem BioAssay.
